Assay results from PubChem BioAssay (NCI).
The panel holds about 83,000 compounds, 20% with a hit somewhere; the sample as a whole holds those more often.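 The test compound was applied at a single concentration to cells in 96-well plates for 48 hours, and percent growth was recorded.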 Calls of active or inactive are those of the source.

Test system: LOX IMVI melanoma
Assay: NCI-60 one-dose screen, 48 h (100 = growth as untreated, 0 = no growth, -100 = all killed)
Settings: 10 µM unless noted
Experimental: Growth inhibition of the LOX IMVI human tumor cell line is measured as a screen for anti-cancer activity. Cells are grown in 96 well plates and exposed to the test compound for 48 hours. Compounds are tested at a single concentration, which is 10^-5 M for most compounds. The reported endpoint is percent growth (GI% or GIPRCNT), where numbers from 0 - 100% represent growth inhibition, and numbers from -100% - 0 represent cell death. For example, a value of 40 represents 60% growth inhibition. A value of 0 means no net growth occurred over the course of the experiment. A value of -40 indicates 40% of cells at the beginning of the experiment died by the end of the experiment. A value of -100 means all cells are dead at the end of the experiment.
NCI-60 Human Tumor Cell Lines Screen was performed using the standard one-dose NCI protocol, which is described in more detail at https://dtp.cancer.gov/discovery_development/nci-60/default.htm.
Compounds with GIPRCNT values below 10 were considered active. Activity score was based on GIPRCNT using the following formula: […]
Score is 0 for GIPRCNT values of 100 or above, 50 for GIPRCNT values of 0, and 100 for GIPRCNT values of -100.

Structure (SMILES)	growth
C=C(C)[C@@H]1CC[C@]2(C(=O)O)CC[C@]3(C)[C@H](CC[C@@H]4[C@@]5(C)C[C@@H](Cc6cn(CCO[C@@H]7O[C@H](COC(C)=O)[C@H](OC(C)=O)[C@H](OC(C)=O)[C@H]7OC(C)=O)nn6)[C@H](O)C(C)(C)[C@@H]5CC[C@]43C)[C@@H]12	45.2% (inactive)
CCOC(=O)c1cc(-c2ccc([N+](=O)[O-])cc2)n(-c2ccc(C(=O)O)c(O)c2)c1C	66.8% (inactive)
C=C1C(=O)O[C@H]2[C@H]1CC/C(COC(=O)NCc1cc[nH]c1)=C\CC[C@@]1(C)O[C@@H]21	32.3% (inactive)
CC(C)(C)n1cc(-c2ccnc(NCCCNS(=O)(=O)c3ccc(F)cc3)c2)c(-c2cccc(F)c2)n1	33.7% (inactive)
N#Cc1c(-c2ccccc2)cc(-c2ccccc2)n(CCCCCC(=O)Nc2ccccc2N)c1=O	26.2% (inactive)
COc1cc(/C=C\c2cc(/C=C\c3ccc(O)c(OC)c3)n(C(=O)COc3ccc(Cl)cc3Cl)n2)ccc1O	3.79% (active)
CCCCCOc1ccc(C(=O)/C(Br)=C/C(=O)O)cc1	86.4% (inactive)
O=C1NCCC12CCN(c1c(Cl)cncc1-c1ccc(O)cc1)CC2	87.7% (inactive)
C=C1C(=O)O[C@H]2[C@H]1CC/C(COC(=O)CCSCCC(=O)OC/C1=C/CC[C@@]3(C)O[C@H]3[C@H]3OC(=O)C(=C)[C@@H]3CC1)=C\CC[C@@]1(C)O[C@@H]21	-79.3% (active)
CC(C)n1cnc2c(=S)nc[nH]c21	93.7% (inactive)
CN(C)CCCC1(c2ccc(F)cc2)OCc2cc(-c3cccc4[nH]ccc34)ccc21 (stereo not given)	-92.1% (active)
Clc1ccc(Nc2nnc(COc3ccccc3)c3ccccc23)cc1	-62% (active)
CCNc1nc(-c2ccc(Cl)c(OC)c2)c(-c2ccnc(NCCCNS(=O)(=O)c3ccc(Cl)cc3)n2)s1	56.3% (inactive)
CCCCCCCCn1ccc2cc(NC(=O)CN3CCN(c4nc(C)cc(Cl)n4)CC3)ccc21	99.6% (inactive)
N#Cc1cccc(NC(=O)c2oc3ccccc3c2-c2cnn(-c3ccccc3)c2)c1	77.9% [50 µM] (inactive)
O=C(O)[C@@H]1c2ccccc2-c2ccccc2[C@H]1C(=O)O	99.3% (inactive)
CC(C)=CCC[C@](C)(O)[C@H]1CC[C@]2(C)[C@@H]1CC[C@@H]1[C@@]3(C)Cc4nccnc4C(C)(C)[C@@H]3CC[C@]12C	83.7% (inactive)
Fc1cc(F)cc(C(c2c[nH]c3ccccc23)c2c[nH]c3ccccc23)c1	83.5% (inactive)
Cc1cccc2c1NC(=O)C2(c1ccc(O)cc1)c1ccc(O)cc1	59.2% (inactive)
O=C(Nc1nn(-c2ccc(Cl)cc2Cl)nc1-c1ccccc1)c1ccccc1	82.5% (inactive)

Structure (SMILES)	growth
NC(=O)c1c(NC(=O)c2ccccc2)sc2c1CCC(=O)C2	17.6% (inactive)
CC(C)OC(=O)c1ccc2[nH]c(O)c(C(=Nc3ccc(N(C)C(=O)CN4CCN(C)CC4)cc3)c3ccccc3)c2c1	-96.7% (active)
CCSc1nc(NC)c2cc(-c3ccc(C(F)(F)F)cc3)ccc2n1	106% (inactive)
CCOC(=O)c1[nH]c(=O)c2c(C)nc(-c3ccccc3)cc2c1O	112% (inactive)
COC(C(=O)[C@@H](O)[C@@H](C)O)[C@@H]1Cc2cc3cc(O[C@H]4C[C@@H](O[C@H]5C[C@@H](O)[C@H](O)C(C)O5)[C@H](O)C(C)O4)cc(O)c3c(O)c2C(=O)[C@H]1O[C@H]1C[C@@H](O[C@H]2C[C@@H](O[C@H]3C[C@@H](OC)[C@H](O)C(C)O3)[C@@H](O)C(C)O2)[C@H](O)C(C)O1 (stereo not given in full)	17.8% (inactive)
CN(CCn1sc(=O)n(Cc2ccccc2)c1=O)Cc1ccc2c(Cl)cc(Cl)c(O)c2n1	30.7% (inactive)
CCOC(=O)C1=C(NC)OCC1=O	101% (inactive)
CC(C)(C)[Si](C)(C)O[C@H]1C(=O)C=CN2CC=C[C@@H]12	102% [100 µM] (inactive)
CCN(CC)c1ccc(/C=C/C(=O)c2ccc(Nc3nc(Nc4ccccc4)nc(Nc4ccccc4)n3)cc2)cc1	40.3% (inactive)
COc1cc(CNS(=O)(=O)c2ccc(C)cc2)ccc1OCc1cn(-c2ccc(Br)cc2)nn1	97.9% (inactive)
COc1cc(CNC(=O)CCCC/C=C/C(C)C)ccc1OCc1nnc(Nc2ccc([N+](=O)[O-])cc2)o1	55.2% (inactive)
O=C1c2cccnc2C(=O)c2c1c(C(=O)NCCCN1CCCCC1)c1ccccn21	-71.4% (active)
O=C1C(Cl)=C(Nc2ccc(O)cc2)C(=O)N1Cc1ccc(Cl)cc1	57.7% (inactive)
CNC(=O)c1cc(Oc2ccc3nc(NC(C)=O)sc3c2)ccn1	93.2% (inactive)
CNC(=O)c1c(NC(=O)c2ccc(C(F)(F)F)cc2)sc2c1CCC(=O)C2	1.51% (active)
O=C(N/N=C/c1ccc(F)cc1)c1ccc(C(F)(F)F)nc1Nc1cccc(C(F)(F)F)c1	-23.7% (active)
CN(C)C1CCN(Cc2ccc(NC(=O)c3cncc(C#Cc4cnc(N)c5ncccc45)c3)cc2C(F)(F)F)CC1	63.7% (inactive)
COc1ccc2c(O)c(/C=C3\N=Nc4ncccc43)oc2c1C[C@H]1CCNC[C@H]1F	-11% (active)
CC(C)(C)c1cc(-c2nc3ccc(N4CCN(S(C)(=O)=O)CC4)cc3[nH]2)cc(C(C)(C)C)c1O	91.8% (inactive)
C=C(C)[C@@H]1CC[C@]2(C)[C@H](CC=C3[C@@H]4[C@H](C)[C@@H](C)CC[C@]4(CO)CC[C@]32C)[C@@]1(C)CCCN	-99% (active)
